Compounds with a hit are over-represented: about 2.3% of the library has one in this group of screens.
C diff HTS = inhibitors of Clostridium difficile growth; Clostridium difficile clinical isolate growth, OD600, 24 h; stronger effect = lower value; growth activity, negative = inhibition, % at 16 µg/mL (by protocol); actives 0.25% (n = 86,000);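 active = mean growth activity at or below -80% and every replicate also at or below -80%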;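 also: 0% = DMSO wells and -100% = levofloxacin 16 µg/mL wells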
Pf Dd2 growth = blocks growth of Plasmodium falciparum Dd2 parasites; P. falciparum Dd2 growth, SYBR Green, 72 h; stronger effect = lower value; activity change, % at 10 µM; actives 2.3% (n = 94,000); AID 1159554; in the data active = activity change below about -80%
* marks the source's active call; other numbers are inactive results; ! = repeats disagree.

Results for C[C@@H]1CN([C@H](C)CO)C(=O)c2ccccc2-c2ccccc2CO[C@H]1CN(C)C(=O)Nc1cccc(C(F)(F)F)c1 ?
C diff HTS: -12.0; Pf Dd2 growth: -87.2*

Results for COc1ccccc1S(=O)(=O)N(C)C[C@H]1Oc2cc(/C=C/c3ccccc3)ccc2S(=O)(=O)N([C@H](C)CO)C[C@@H]1C ?
C diff HTS: 5.8; Pf Dd2 growth: -87.9*

Results for COc1ccc(C#Cc2ccc([C@@H]3[C@H](CO)N4CCCCN(Cc5ccccc5F)C[C@@H]34)cc2)cc1 ?
C diff HTS: -96.6*; Pf Dd2 growth: -82.3*

How did C[C@@H]1CN([C@H](C)CO)C(=O)c2cc(NS(=O)(=O)c3ccccc3)ccc2O[C@@H]1CN(C)CC1CCCCC1 do in these assays?
C diff HTS: 7.8; Pf Dd2 growth: -13.1

Results for CC(C)NC(=O)N1[C@@H](C#N)[C@@H](c2ccc(C#CC3CCCC3)cc2)[C@@H]1CO ?
C diff HTS: 2.9; Pf Dd2 growth: -7.5

What do the screens show for `C[C@@H]1CN([C@H](C)CO)C(=O)c2cc(NC(=O)Nc3ccc(C(F)(F)F)cc3)ccc2O[C@@H](C)CCCCO[C@@H]1CN(C)C(=O)Nc1cccc2ccccc12`?
C diff HTS: 4.9; Pf Dd2 growth: -81.7*

How did C[C@H]1CN([C@@H](C)CO)C(=O)c2c(c3ccccc3n2C)-c2ccccc2CO[C@H]1CN(C)Cc1ccccc1C(F)(F)F do in these assays?
C diff HTS: 5.9; Pf Dd2 growth: -69.4

What do the screens show for `COc1ccccc1NC(=O)N(C)C[C@H]1OCc2ccccc2-c2c(n(C)c3ccccc23)C(=O)N([C@@H](C)CO)C[C@H]1C`?
Pf Dd2 growth: -39.6

How did C[C@@H]1CN([C@H](C)CO)C(=O)c2cc(NS(C)(=O)=O)ccc2O[C@@H](C)CCCCO[C@H]1CN(C)Cc1ccc(Cl)c(Cl)c1 do in these assays?
C diff HTS: 1.6; Pf Dd2 growth: -51.8

What do the screens show for `CCCC(=O)Nc1ccc2c(c1)OC[C@H](C)N(Cc1ccc(F)cc1)C[C@@H](C)[C@H](OC)CN(C)C2=O`?
Pf Dd2 growth: -60.7

How did C[C@H]1CCCCO[C@H](CN(C)C(=O)Nc2ccc(F)cc2)[C@@H](C)CN([C@@H](C)CO)C(=O)c2cc(NS(=O)(=O)c3ccc(Cl)cc3)ccc2O1 do in these assays?
Pf Dd2 growth: -76.0

Results for C/C=C/c1ccc([C@H]2[C@@H](CO)N(CC3CCCC3)C23CN(C(=O)CC2CC2)C3)cc1 ?
C diff HTS: -1.1; Pf Dd2 growth: -86.7*

Results for O=C(C[C@H]1C=C[C@H](NS(=O)(=O)c2ccccc2)[C@H](CO)O1)N1CCN(c2ccccc2)CC1 ?
C diff HTS: -0.3; Pf Dd2 growth: 33.1

Results for Cc1ccc(S(=O)(=O)Nc2ccc3c(c2)C(=O)N([C@@H](C)CO)C[C@@H](C)[C@@H](CN(C)C(=O)NC(C)C)OCCCC[C@@H](C)O3)cc1 ?
C diff HTS: 9.8; Pf Dd2 growth: -12.1

How did COc1ccc(S(=O)(=O)N(C)C[C@@H]2Oc3ccc(NC(=O)Nc4ccc(C(F)(F)F)cc4)cc3CC(=O)N([C@@H](C)CO)C[C@@H]2C)cc1 do in these assays?
C diff HTS: 11.0; Pf Dd2 growth: -1.0

What do the screens show for `CS(=O)(=O)Nc1ccc2c(c1)[C@H]1C[C@H](CC(=O)NCc3ccc(Oc4ccccc4)cc3)O[C@@H](CO)[C@H]1O2`?
C diff HTS: -0.2; Pf Dd2 growth: -0.3

Results for COc1ccc2c3c(n(C)c2c1)[C@H](CO)N(C(=O)C1CCCC1)CC31CN(C(=O)CN(C)C)C1 ?
Pf Dd2 growth: 24.9

What do the screens show for `COc1ccc2c3c(n(C)c2c1)[C@H](CO)N(C(=O)Nc1ccccc1F)CC31CN(C(=O)c2ccccc2F)C1`?
C diff HTS: -12.0; Pf Dd2 growth: -74.9

What do the screens show for `CO[C@@H]1CN(C)C(=O)c2cc(NC(=O)Nc3cccc(Cl)c3)ccc2OC[C@@H](C)NC[C@H]1C`?
Pf Dd2 growth: -23.3

What do the screens show for `COc1cccc(NC(=O)N(C)C[C@@H]2Oc3cc(C#Cc4ccc(F)cc4)ccc3S(=O)(=O)N([C@H](C)CO)C[C@@H]2C)c1`?
C diff HTS: 4.2; Pf Dd2 growth: -89.8*

Results for COc1ccc(NC(=O)O[C@H](c2ccc(OC)c(O)c2)[C@@H](CCO)OC)cc1 ?
C diff HTS: -4.9

Results for C[C@@H]1CN([C@H](C)CO)C(=O)Cc2cc(NC(=O)Nc3ccccc3)ccc2O[C@@H]1CN(C)Cc1ccc(-c2ccccc2)cc1 ?
C diff HTS: 4.5; Pf Dd2 growth: 32.1

How did O=C(c1cccc(F)c1)N1C[C@H]2[C@@H](c3ccccc31)[C@@H](CO)N2C(=O)C1CCCCC1 do in these assays?
C diff HTS: 12.0; Pf Dd2 growth: -13.3

What do the screens show for `C[C@@H]1CN([C@H](C)CO)C(=O)c2cc(NS(C)(=O)=O)ccc2O[C@@H](C)CCCCO[C@@H]1CN(C)Cc1ccc(Cl)c(Cl)c1`?
C diff HTS: -0.8; Pf Dd2 growth: -88.0*

Results for COc1ccccc1C#Cc1ccc([C@@H]2[C@@H](C#N)N(C(=O)C3CCCCC3)[C@@H]2CO)cc1 ?
C diff HTS: -3.1; Pf Dd2 growth: -51.2

Results for C[C@H](CO)N1C[C@H](C)[C@H](CN(C)Cc2cccc(O)c2)OCc2ccccc2-c2c(n(C)c3ccccc23)C1=O ?
C diff HTS: 56.8; Pf Dd2 growth: -9.9

How did CO[C@H]1CN(C)C(=O)c2cc(NC(=O)c3cnccn3)ccc2OC[C@@H](C)N(C(C)=O)C[C@H]1C do in these assays?
Pf Dd2 growth: 10.3

Results for C[C@@H]1CN([C@@H](C)CO)C(=O)c2cc(NS(=O)(=O)c3cccs3)ccc2O[C@@H](C)CCCCO[C@@H]1CN(C)C(=O)Nc1ccc(C(F)(F)F)cc1 ?
C diff HTS: -10.6; Pf Dd2 growth: -82.2*

Results for CCC(=O)N1[C@@H](CO)[C@@H](c2ccccc2)C12CN(Cc1cccnc1)C2 ?
C diff HTS: 6.7; Pf Dd2 growth: -17.2

What do the screens show for `C[C@H]1CCCCO[C@@H](CN(C)Cc2ccc(C(F)(F)F)cc2)[C@@H](C)CN([C@@H](C)CO)C(=O)c2cc(NC(=O)CCC(F)(F)F)ccc2O1`?
C diff HTS: -0.5; Pf Dd2 growth: -44.6

How did C[C@@H]1CN([C@@H](C)CO)C(=O)c2cccc(NC(=O)CCCCCC(=O)Nc3ccccc3N)c2O[C@@H]1CN(C)Cc1ccccc1 do in these assays?
C diff HTS: -7.2; Pf Dd2 growth: -87.1*

How did CC(C)NC(=O)N(C)C[C@@H]1Oc2ccc(NC(=O)Nc3ccc(F)cc3)cc2C(=O)N([C@H](C)CO)C[C@@H]1C do in these assays?
C diff HTS: 1.8; Pf Dd2 growth: -8.2

Results for CCS(=O)(=O)N1CCCCN2[C@H](CO)[C@H](c3ccc(C#Cc4ccccc4OC)cc3)[C@@H]2C1 ?
C diff HTS: -2.0; Pf Dd2 growth: -77.3

How did C[C@H]1CN([C@@H](C)CO)C(=O)c2cccc(NC(=O)CCCCCC(=O)Nc3ccccc3N)c2O[C@H]1CN(C)S(=O)(=O)c1ccc(Cl)cc1 do in these assays?
C diff HTS: -6.4; Pf Dd2 growth: -89.9*

What do the screens show for `Cc1ccc(S(=O)(=O)N(C)C[C@@H]2OCCCC[C@H](C)Oc3ccc(NC(=O)Nc4ccc5c(c4)OCO5)cc3C(=O)N([C@H](C)CO)C[C@@H]2C)cc1`?
Pf Dd2 growth: -55.7

Results for COC(=O)[C@@H]1[C@@H](CO)[C@@H]2Cn3c(cccc3=O)[C@@H]2N1C(=O)C1CCCCC1 ?
C diff HTS: -1.2; Pf Dd2 growth: 3.4

How did C[C@H](CO)N1C[C@H](C)[C@H](CN(C)Cc2ccc(C(F)(F)F)cc2)OCc2ccccc2-c2ccccc2C1=O do in these assays?
C diff HTS: -1.1; Pf Dd2 growth: -83.7*

Assay outcomes from PubChem BioAssay.
